{"source": "PubChem BioAssay (NCATS)", "note": "Records with an inconclusive call do not appear. Unmarked numbers belong to inactive results. Calls of active or inactive are those of the source. Calls follow the shape of the full dose curve. % is scaled to controls: 0 for no effect and ±100 for the full control effect; potency is read from the fitted curve at half-maximal effect."}
{"biological_target": "Atrial natriuretic peptide receptor 1 (Homo sapiens) (UniProt P16066)", "sequence (P16066 whole entry, looked up)": "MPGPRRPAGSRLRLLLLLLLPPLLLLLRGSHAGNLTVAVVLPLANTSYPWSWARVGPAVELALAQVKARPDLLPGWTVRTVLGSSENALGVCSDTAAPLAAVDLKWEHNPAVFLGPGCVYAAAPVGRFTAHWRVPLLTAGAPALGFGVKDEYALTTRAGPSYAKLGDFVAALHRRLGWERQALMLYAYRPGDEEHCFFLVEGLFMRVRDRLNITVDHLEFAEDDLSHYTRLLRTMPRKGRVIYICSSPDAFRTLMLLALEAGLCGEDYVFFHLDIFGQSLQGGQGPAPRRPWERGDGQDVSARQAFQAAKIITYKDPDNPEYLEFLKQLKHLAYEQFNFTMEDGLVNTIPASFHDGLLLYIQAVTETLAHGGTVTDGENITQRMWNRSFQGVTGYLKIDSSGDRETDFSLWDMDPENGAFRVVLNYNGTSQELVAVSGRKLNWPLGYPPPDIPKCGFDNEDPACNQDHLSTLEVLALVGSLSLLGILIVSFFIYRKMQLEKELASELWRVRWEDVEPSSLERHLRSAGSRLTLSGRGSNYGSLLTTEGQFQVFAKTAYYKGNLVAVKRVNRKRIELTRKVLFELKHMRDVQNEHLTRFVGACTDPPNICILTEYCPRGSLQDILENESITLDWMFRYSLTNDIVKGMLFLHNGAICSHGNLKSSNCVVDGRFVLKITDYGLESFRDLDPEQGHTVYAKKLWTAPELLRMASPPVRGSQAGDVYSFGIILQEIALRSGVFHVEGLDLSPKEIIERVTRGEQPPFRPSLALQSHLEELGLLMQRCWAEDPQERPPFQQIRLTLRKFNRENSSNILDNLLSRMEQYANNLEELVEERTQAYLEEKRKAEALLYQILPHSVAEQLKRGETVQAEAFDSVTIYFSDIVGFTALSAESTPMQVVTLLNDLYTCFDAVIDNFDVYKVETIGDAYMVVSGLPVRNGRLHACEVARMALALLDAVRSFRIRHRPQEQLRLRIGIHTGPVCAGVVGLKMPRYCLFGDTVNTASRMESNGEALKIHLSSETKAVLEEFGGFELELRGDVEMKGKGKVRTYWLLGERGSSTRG", "assay": "Natriuretic polypeptide receptor (hNpr1) antagonism - Pilot CMLD screen (AID 1347052)", "conditions": "HEK293 hNpr1 GloSensor cGMP luminescence, ANP-stimulated; series mostly up to 9.22 µM; activity change, negative = inhibition: at the top concentration", "method": "In order to identify small molecular compounds that inhibit the hNpr1 receptor we developed a high-throughput assay to measure inhibition of the guanylate cyclase activity of the receptor. cGMP production was measured using a circular permutated Firefly luciferase (FLuc) enzyme functionally linked to the cGMP binding domain of human phosphodiesterase 5 (GloSensor technology pGS-40F, (Fan, F. et al. 2008). The cGMP-sensor was expressed in human embryonic kidney 293 (HEK-293) cells and FLuc activity was measured after stimulation with hNrp agonist peptide. hNrp agonists activates the receptor's associated guanylyl cyclase (GC) domain producing cGMP which then binds to the GloSensor resulting in FLuc activation, the enzymatic activity of which can be measured as bioluminescence with addition of luciferin substrate.\nThis assay was initially piloted by testing with a small library of specialty compounds.\nPROTOCOL TABLES (as described by Inglese J, Shamu CE and Guy RK. 2007)\nSEQUENCE No. (e.g., 1, 2, 3, etc.); […] (e.g., Cells, Incubation, Reagent, etc.); VALUE and DESCRIPTION.\n1. Cells. Seed 1500 HEK293 cGMP-sensor cells expressing hNpr1 per well in 4uL into Greiner 1536-well white/solid bottom high base, tissue culture-treated plates.\n2. Incubation. Incubate plated cells at 37C in 5% CO2, 95% RH overnight.\n3. Reagent. Add 1uL per well GloSensor reagent from Promega (2% final concentration) or CO2 independent media vehicle control to respective columns of Greiner 1536-well plates.\n4. Incubation. Incubate plated cells at room temperature for 2 h, protect from light.\n5. Compounds. Library compounds and A-71915 control added at 23 nL per well, transferred by Pin Tool.\n6. Incubation. Incubate plated cells for 30 min. at room temperature, protect from light.\n7. Detector. GloSensor baseline pre-read luminescence measured using CCD-based camera (Viewlux).\n8. Compound. Add 1uL of hNppA peptide to 0.1 nM final concentration to stimulate hNpr1 or CO2 independent media as vehicle control.\n9. Incubation. Incubate treated cells at room temperature for 20 min., protect from light.\n10. Detector. GloSensor post-hNppA luminescence measured using CCD-based camera (Viewlux).\nNOTES (numbers refer to Sequence numbers above)\n1. HEK293 cells expressing hNpr1 and GIP/pGS-40F grown to 85-95% confluence (48-72 h) in T175 culture flasks (CO2 independent media supplemented with 10% FBS, 1% Pen/Strep antibiotics and 1 ug/mL puromycin). Trypsinize and harvest cells from T175 culture flasks and filter through 40 um cell strainer. Cells counted with Invitrogen Countess (30,000,000 - 50,000,000 cells/flask). Cells diluted to a final concentration of 375 cells/uL in CO2 independent media and a Millipore multidrop used to dispense 1500 cells per well (4uL/well) into 13 1536-well Greiner White/Solid bottom, high base tissue-culture treated (TC) plates and one Aurora 1536-well Black/Clear bottom, low base, TC plate (for visual inspection of cell health throughout the duration of the assay).\n2. Cells incubated overnight at ambient temperature, 24 h. at 37C in 95% RH incubator protected from light, covered with metal lid with gas-exchange holes.\n3. Prepare GloSensor Reagent (Promega): Reconstitute GloSensor luciferase substrate by adding 8.2mL Hepes buffer to 250mg substrate, mix well, protect from light and stored at -80C. Prepare a fresh 12% GloSensor solution in CO2 independent supplemented plating media (see above). Mix well and store at ambient temperature, protected from light. 1uL 12% GloSensor Luciferase Reagent added (2% final concentration) to respective columns of 13 x 1536-well Greiner plate with BioRaptr, 1uL CO2 independent plating media added to respective columns as vehicle control with BioRaptr.\n4. Cells incubated for 2 h. at ambient temperature, protected from light with metal lid with gas-exchange holes.\n5. A-71915 stock solution prepared (10 mM in DMSO). […]", "units": {"activity change, negative = inhibition": "%"}}
{"smiles": "C=C(C)C(O)C=Cc1ccc(C(F)(F)F)cc1", "note": "(stereo not given)", "Potency": "5.31 µM (active)"}
{"smiles": "COC(=O)c1ccc(CN2C(=O)[C@@]3(CC(C)=C[C@@H](COc4ccccc4)O3)c3ccccc32)cc1", "activity change, negative = inhibition": -5.74}
{"smiles": "C=C(C)C(=O)OC[C@H]1CN2[C@H](c3ccc(Br)cc3)[C@H](C)CC[C@H]2C(=O)O1", "activity change, negative = inhibition": -0.296}
{"smiles": "Cc1cc2c(c(=O)n1Cc1ccccc1)[C@H]1O[C@](c3ccsc3)(Cc3cc(C#N)ccc31)O2", "activity change, negative = inhibition": -0.0805}
{"smiles": "CC1(OC(=O)c2cccs2)C(=O)C=C2C=C(c3ccsc3)OC=C2C1=O", "note": "(stereo not given)", "activity change, negative = inhibition": 21.5}
{"smiles": "O=C1CCCC2=C1[C@H]1O[C@](CCCCN3C(=O)c4ccccc4C3=O)(Cc3c1ccc1ccccc31)O2", "activity change, negative = inhibition": -0.856}
{"smiles": "CC(=O)OC[C@H]1O[C@H](CC=NOC[C@@H](O)[C@H]2O[C@@H]3OC(C)(C)O[C@H]3[C@@H]2O)C=C[C@H]1OC(C)=O", "activity change, negative = inhibition": 6.95}
{"smiles": "O=C1OC2(CCCCC2)CC2=C1[C@H]1O[C@](c3ccsc3)(Cc3c1ccc1ccccc31)O2", "activity change, negative = inhibition": 4.73}
{"smiles": "COC(=O)NC(C=Cc1ccccc1)C(C(C)=O)C(=O)OC", "note": "(stereo not given)", "activity change, negative = inhibition": -2.76}
{"smiles": "COC(=O)NC(c1ccccc1)c1c[nH]c2ccc(OC)cc12", "note": "(stereo not given)", "activity change, negative = inhibition": 7.78}
{"smiles": "CC1(OC(=O)c2ccc(Cl)nc2)C(=O)C=C2C=C3CCCN3C=C2C1=O", "note": "(stereo not given)", "activity change, negative = inhibition": -0.668}
{"smiles": "COc1cccc(CO[C@H]2C=C[C@@H](c3ccccc3)O[C@H]2CBr)c1", "activity change, negative = inhibition": 12.9}
{"smiles": "CCC(=O)OC1(C)C(=O)C=C2C=C(c3ccc(C#N)cc3)OC=C2C1=O", "note": "(stereo not given)", "activity change, negative = inhibition": 1.72}
{"smiles": "CCN1C(=NCCc2c[nH]c3ccccc23)NC(c2ccccc2)C(C(=O)OC)=C1C", "note": "(stereo not given)", "Potency": "inactive"}
{"smiles": "COCC(=O)C(C(=O)OC)[C@H](CCc1ccccc1)NC(=O)OC", "note": "(stereo not given in full)", "activity change, negative = inhibition": -0.499}
{"smiles": "Cc1cc(C)cc(CO[C@H]2C=C[C@@H](c3ccccc3)O[C@H]2CO)c1", "activity change, negative = inhibition": 6.34}
{"smiles": "COc1ccc([C@]23Cc4cc(C#N)ccc4[C@H](O2)C2=C(CC4(CCCCC4)OC2=O)O3)cc1", "activity change, negative = inhibition": 3.89}
{"smiles": "CCOC(=O)N1C2=NC(C(=O)OC)=C(C(=O)OC)[C@@H]3N(Cc4ccccc4)c4ccccc4[C@]23C[C@H]1C(=O)OC", "activity change, negative = inhibition": 0.745}
{"smiles": "Cc1ccc(S(=O)(=O)NC(CCc2ccccc2)CC(=O)C(C)(C)C)cc1", "note": "(stereo not given)", "activity change, negative = inhibition": 7.94}
{"smiles": "COC(=O)C1=C(C(=O)OC)[C@@H]2N(C)c3ccccc3[C@@]23C[C@@H](CO)N(C(=O)NC2CCCC2)C3=N1", "activity change, negative = inhibition": 5.23}
{"smiles": "COC(=O)C1=C(C)N(CCC(C)O[Si](C)(C)C(C)(C)C)C(=O)N(C(C)=O)C1c1ccccc1", "note": "(stereo not given)", "activity change, negative = inhibition": -4.29}
{"smiles": "COCC=CC1=CC2=CC(=O)C(C)(OC(=O)c3cnc4ccccc4n3)C(=O)C2=CN1C1CC1", "note": "(stereo not given)", "activity change, negative = inhibition": 1.09}
{"smiles": "COC(=O)N[C@H](C(C(=O)OC)=C(C)NCc1ccccc1)c1cccs1", "activity change, negative = inhibition": -0.544}
{"smiles": "CC(C)[C@@H](OCc1ccccc1)[C@H](C)C=NOC[C@@H](O)[C@H]1O[C@@H]2OC(C)(C)O[C@H]2[C@@H]1O", "activity change, negative = inhibition": 6.69}
{"smiles": "N#CCCN(CC#Cc1ccccc1)OCc1ccccc1", "activity change, negative = inhibition": 0.431}
{"smiles": "COc1cccc([C@@H]2[C@H](C)C[C@H]3CC(=O)N4[C@H](CC(=O)N32)C[C@@H](C)[C@@H]4c2cccc(OC)c2)c1", "activity change, negative = inhibition": 0.122}
{"smiles": "COC(=O)c1ccc(CN2C(=O)[C@]3(OCCC=C[C@@H]3C)c3cc(OC)ccc32)cc1", "activity change, negative = inhibition": 0.557}
{"smiles": "COC(=O)CC=C[C@@H](C)[C@@H](C=NOC[C@@H](O)COCc1ccco1)NS(=O)(=O)c1ccc(C)cc1", "activity change, negative = inhibition": -0.365}
{"smiles": "COC(=O)[C@H]1[C@@H](c2cccc(C(F)(F)F)c2)NC(=O)N(Cc2ccccc2)[C@@H]1C", "activity change, negative = inhibition": -1.12}
{"smiles": "COc1ccc2ccccc2c1-c1c(OC)ccc2ccccc12", "activity change, negative = inhibition": 0.253}
{"smiles": "CCN(CC)CCCN=C1NC(c2cccc(C(F)(F)F)c2)C(C(=O)OC)=C(C)N1CC", "note": "(stereo not given)", "Potency": "inactive"}
{"smiles": "CCN1C(=O)[C@H]2[C@H]3C(=CC[C@@H]2C1=O)C1(OCCCO1)[C@@H]1O[C@H]1[C@H]3O", "activity change, negative = inhibition": -1.17}
{"smiles": "CC(=O)[C@@H]1[C@@H](C)N(Cc2ccccc2)C(=O)N[C@H]1c1ccccc1", "activity change, negative = inhibition": 1.96}
{"smiles": "C=CC1=C2C=C(C3CC3)N(CCN3CCOCC3)C=C2C(=O)C(C)(OC(=O)c2ccco2)C1=O", "note": "(stereo not given)", "activity change, negative = inhibition": 4.52}
{"smiles": "COc1ccc(C(O)C2=CCCC2=O)cc1", "note": "(stereo not given)", "activity change, negative = inhibition": -3.9}
{"smiles": "COC(=O)C(C(C)=O)[C@@H](NC(=O)NCc1ccccc1)c1ccccc1", "note": "(stereo not given in full)", "activity change, negative = inhibition": -0.0716}
{"smiles": "CCN(CC)CCCN1C(=O)C2=C(C1=O)C1N(C)c3ccccc3[C@@]13C[C@@H](CO)N(C(=O)CCC(=O)OC)C3=N2", "note": "(stereo not given in full)", "activity change, negative = inhibition": 13.4}
{"smiles": "COCn1c2ccccc2c2nnc(C(=O)O)nc21", "activity change, negative = inhibition": -0.695}
{"smiles": "CCN1C(=O)N(S(=O)(=O)c2ccc(C)cc2)C(c2ccccc2)C(C(=O)OC)=C1C", "note": "(stereo not given)", "activity change, negative = inhibition": -0.426}
{"smiles": "CCCCC#C[C@@H]1C=C[C@H](Oc2ccc(C(=O)OC)cc2)[C@@H](COC(=O)OCC)O1", "activity change, negative = inhibition": 1.53}
